This note sets out measurements from PubChem BioAssay (NCI).

Some test systems named below: SR leukemia; RPMI-8226 leukemia; OVCAR-8 ovarian; OVCAR-5 ovarian; OVCAR-4 ovarian; SK-OV-3 ovarian; IGROV1 ovarian; OVCAR-3 ovarian; HS 578T breast; NCI/ADR-RES ovarian.
Assay in all cases: NCI-60 one-dose screen, 48 h (100 = growth as untreated, 0 = no growth, -100 = all killed)
Common to all, as to settings: 10 µM

Molecules are shown by their SMILES. Compounds without any hit were thinned out: in the full panel of roughly 83,000, 20% have a hit.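 The test compound was applied at a single concentration to cells in 96-well plates for 48 hours, and percent growth was recorded.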 Unmarked numbers belong to inactive results. Calls of active or inactive are those of the source. The calls were made as follows: active = growth percent below 10; inactive = the rest.

As for `CN1CCN(c2ccc(C(=O)/C=C/c3cc(C(F)(F)F)ccc3Cl)cc2)CC1`, the growth in the test with SR leukemia was 1.37% (active); with RPMI-8226 leukemia, 3.72% (active); with OVCAR-8 ovarian, -51.5% (active); in the test with OVCAR-5 ovarian, -91% (active); in the test on OVCAR-4 ovarian, -36.5% (active); in the test with SK-OV-3 ovarian, 6.75% (active). Further, the growth in the test on IGROV1 ovarian was -82.7% (active); in the test on OVCAR-3 ovarian, -37.7% (active); in the test on HS 578T breast it was 3.68% (active); in the test on NCI/ADR-RES ovarian, -56.9% (active).

Take `COc1cccc(/C=N/NC(=O)c2ccc3nc(-c4ccc(Cl)cc4)[nH]c3c2)c1O`: the growth in the test with SR leukemia is -36.8% (active); in the test on RPMI-8226 leukemia, -50.5% (active); in the test with OVCAR-8 ovarian, -84.6% (active); in the test on OVCAR-5 ovarian, -63% (active); in the test on OVCAR-4 ovarian, -36.3% (active); in the test on SK-OV-3 ovarian it was -84.6% (active). Moreover, the growth with IGROV1 ovarian was -77.2% (active); in the test with OVCAR-3 ovarian it was -87.4% (active); with HS 578T breast, -54.7% (active); in the test on NCI/ADR-RES ovarian, 50.7%.

Regarding `O=C(CSc1nnc(-c2c[nH]c3ccccc23)n1-c1ccccc1)c1ccc(Cl)cc1`, the growth was 92.4% with SR leukemia; 83.2% in the test on RPMI-8226 leukemia; 24.5% with OVCAR-8 ovarian; 90.7% with OVCAR-5 ovarian; 14.9% in the test on OVCAR-4 ovarian; 72.1% in the test with SK-OV-3 ovarian. In addition, the growth was 51.4% in the test on IGROV1 ovarian, 73.9% in the test with OVCAR-3 ovarian, 33.2% in the test with HS 578T breast and 5.85% (active) with NCI/ADR-RES ovarian.

As for `O=C1Nc2ccc(Cl)cc2/C1=C/c1ccc(OCc2ccccn2)cc1`, the growth in the test on SR leukemia is 54.9%; with RPMI-8226 leukemia, 73.9%; in the test with OVCAR-8 ovarian, 45.9%; in the test with OVCAR-5 ovarian, 88.2%; in the test on OVCAR-4 ovarian, -1.81% (active); in the test with SK-OV-3 ovarian it was 89.2%. The growth was 54.6% in the test with IGROV1 ovarian, 57.3% in the test with OVCAR-3 ovarian, 14.8% with HS 578T breast and 14.1% with NCI/ADR-RES ovarian.

Regarding `Cc1noc2c(Cc3ccccc3)nn(CC(=O)N/N=C/c3ccc(Br)cc3)c(=O)c12`, the growth with SR leukemia is 90.6%; with RPMI-8226 leukemia it was 78.6%; in the test with OVCAR-8 ovarian it was 9.24% (active); in the test with OVCAR-5 ovarian, 62.5%; with OVCAR-4 ovarian, -61.9% (active); in the test with SK-OV-3 ovarian it was 43.8%. The growth with IGROV1 ovarian is 53.4%; with OVCAR-3 ovarian, -33.6% (active); in the test with HS 578T breast, 30.7%; in the test on NCI/ADR-RES ovarian it was 58%.

In the case of `Nc1nnc(-c2c[nH]c3ncccc23)c(-c2c[nH]c3ccc(Br)cc23)n1`, the growth was 19.1% in the test on SR leukemia; 38.7% in the test with RPMI-8226 leukemia; 46.2% in the test on OVCAR-8 ovarian; 68.2% in the test with OVCAR-5 ovarian; 55.7% in the test with OVCAR-4 ovarian; 55.3% in the test with SK-OV-3 ovarian. For the same molecule, the growth is 25.7% with IGROV1 ovarian, 52.6% with OVCAR-3 ovarian, 33.7% with HS 578T breast and 98.6% with NCI/ADR-RES ovarian.

In the case of `N#Cc1c(NC(=O)c2ccc(C(F)(F)F)cc2C(F)(F)F)sc2c1CCC(=O)C2`, the growth in the test with SR leukemia was -11.3% (active); with RPMI-8226 leukemia, 2.53% (active); with OVCAR-8 ovarian it was -16.9% (active); in the test on OVCAR-5 ovarian, -62.3% (active); with OVCAR-4 ovarian it was -40.8% (active); in the test with SK-OV-3 ovarian it was -22.2% (active). Also, the growth was -3.75% (active) in the test with IGROV1 ovarian, -59.5% (active) with OVCAR-3 ovarian, -5.88% (active) in the test on HS 578T breast and 1.12% (active) in the test on NCI/ADR-RES ovarian.

`COc1ccc2[nH]cc(/C=N/Nc3ccc(Br)cn3)c2c1`: the growth was 3.07% (active) with SR leukemia; -11.4% (active) in the test on RPMI-8226 leukemia; 34% in the test with OVCAR-8 ovarian; 55.3% in the test with OVCAR-5 ovarian; 53.2% in the test on OVCAR-4 ovarian; 65.7% with SK-OV-3 ovarian. In addition, the growth in the test on IGROV1 ovarian was 10.3%; in the test with OVCAR-3 ovarian, 31.1%; with HS 578T breast, 25.8%; in the test with NCI/ADR-RES ovarian it was 7.9% (active).

Turning to `CC(=O)c1ccc(Nc2nc(SCCC(C)C)nc(-c3ccc(F)cc3)c2C#N)cc1`, the growth is 64.9% in the test on SR leukemia; 81.7% with RPMI-8226 leukemia; 8.35% (active) in the test with OVCAR-8 ovarian; 53.4% in the test on OVCAR-5 ovarian; -6.74% (active) in the test on OVCAR-4 ovarian; 98.7% in the test on SK-OV-3 ovarian. The growth in the test on IGROV1 ovarian was 16%; in the test with OVCAR-3 ovarian, 19%; in the test with HS 578T breast, 32%; in the test with NCI/ADR-RES ovarian, 23.9%.

Take `O=C1CCC(N2Cc3c(NCc4ccc(-c5ccccc5)cc4)cccc3C2=O)C(=O)N1` (stereo not given): the growth in the test with SR leukemia is 72.5%; with RPMI-8226 leukemia, 68.5%; with OVCAR-8 ovarian it was 34.9%; with OVCAR-5 ovarian, 83.7%; in the test with OVCAR-4 ovarian it was 69.8%; with SK-OV-3 ovarian, 103%. The growth in the test on IGROV1 ovarian is 57.4%; in the test with OVCAR-3 ovarian, 82.8%; in the test with HS 578T breast, 51.7%; in the test on NCI/ADR-RES ovarian it was 52.6%.

For `Cc1ccc(/C=C/C(=O)c2ccc(NC(=O)CSc3nnc(-c4c[nH]c5ccccc45)n3-c3ccccc3)cc2)cc1`, the growth is 72.4% in the test on SR leukemia; 4.29% (active) in the test with RPMI-8226 leukemia; 96.4% in the test on OVCAR-8 ovarian; 103% in the test with OVCAR-5 ovarian; 85.2% with OVCAR-4 ovarian; 106% with SK-OV-3 ovarian. For the same molecule, the growth in the test on IGROV1 ovarian was 93.1%; with OVCAR-3 ovarian it was 83.2%; with HS 578T breast it was 83.8%; in the test on NCI/ADR-RES ovarian, 93.6%.

For the molecule `CCCCSc1nc(Nc2ccc(/C(C)=N/NC(N)=S)cc2)c(C#N)c(-c2ccc(OC)cc2)n1`, the growth in the test with SR leukemia is 40.2%; in the test on RPMI-8226 leukemia, 67.8%; with OVCAR-8 ovarian it was 11.8%; with OVCAR-5 ovarian it was 130%; in the test on OVCAR-4 ovarian it was -43.9% (active); in the test on SK-OV-3 ovarian, 94.9%. Moreover, the growth is 68.4% in the test on IGROV1 ovarian, -27.2% (active) in the test with OVCAR-3 ovarian, 20.3% in the test with HS 578T breast and 25.8% in the test with NCI/ADR-RES ovarian.

With `Cc1ccc(-c2nc(Nc3ccc(C)c(S(N)(=O)=O)c3)c3ccccc3n2)cc1`, the growth in the test with SR leukemia is 3.79% (active); with RPMI-8226 leukemia it was 87%; in the test on OVCAR-8 ovarian it was 45.9%; in the test on OVCAR-5 ovarian, 94%; in the test with OVCAR-4 ovarian it was 70.1%; in the test on SK-OV-3 ovarian, 125%. The growth in the test with IGROV1 ovarian is 87.5%; in the test with OVCAR-3 ovarian, 57%; in the test with HS 578T breast, 102%; in the test with NCI/ADR-RES ovarian, 60.3%.
